Results on 5 molecules are retold here after PubChem BioAssay (NCATS).

Experiment [1] can be described thus: Cell Viability - N2a (AID 540).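 Note: cells exposed to compound for 40 h at 37 °C; plate controls were DMSO alone for no effect and tamoxifen control for full effect; nearly all actives have a fitted effect of over 45% in size.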 To be noted: N2a mouse neuroblastoma cell viability; activity change, negative = cytotoxicity: at 92.2 µM (top of the series). The gist of the method:
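Luminescent ATP signal (CellTiter-Glo, 20 min at room temperature) served as the viability read-out after N2a cells were treated with compounds for 40 hours at 37 °C. Concentration-response data were fitted to the Hill equation for AC50.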

Experiment [2] can be described thus: Cell Viability - Renal Proximal Tubule (AID 545). Note: nearly all actives have a fitted effect of over 40% in size. The conditions noted are these: renal proximal tubule cells viability, primary cells of rat origin; at 91.7 µM (top of the series). The gist of the method:
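Rat kidney proximal tubule cells, freshly isolated; 1000 cells/well, 5 hr settle, compound 40 hr 37 °C. CellTiter-Glo 20 min RT, luminescence read. AC50 by standard Hill fit.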

Experiment [3] in a line: Cellular Toxicity (caspase-3) Jurkat (AID 655).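 Note: cells exposed to compound for 16 h at 37 °C before reading.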 The conditions noted are these: Jurkat caspase-3 activation, luminescence, DMSO = 0%, tamoxifen = 100%; at 92.2 µM (top of the series). An outline of the steps:
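Luminescent caspase-3/7 readout (aminoluciferin substrate cleavage) in human T-cell leukemia Jurkat cells after 16 hr compound exposure. Concentration-response normalized to DMSO and 100 uM tamoxifen; AC50 by standard Hill equation.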

Experiment [4] can be described thus: Cell Viability - LYMP1-003 - Assay at 24 hr (AID 963). Note: potency is the fitted concentration of half-maximal effect. An outline of the steps:
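Cells seeded at 2500/well, 5 hr at 37 C; compounds added; 24 hr at 37 C; CellTiter-Glo added, 30 min room temperature; luminescence read. Decrease in ATP taken as cytotoxicity, AC50 from Hill modelling.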

The nature of experiment [5]: Cell Viability - LYMP2-004 (AID 966).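 For activity change, negative = cytotoxicity: plate controls were DMSO only for no effect and tetraoctylammonium bromide control for full effect.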 Note: nearly all actives have a fitted effect of over 65% in size. Note: potency is the fitted concentration of half-maximal effect. The gist of the method:
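Cells seeded 2500/well, rested 5 hr at 37 C, dosed across a concentration series, incubated 24 hr at 37 C, then CellTiter-Glo added for 30 min at room temperature and luminescence read. Hill fitting gave AC50.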

Experiment [6] can be described thus: Cell Viability - LYMP2-005 (AID 967). Note: potency is the fitted concentration of half-maximal effect. The gist of the method: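 Steps: seed 2500 LYMP2-005 cells/well, incubate 5 h at 37 C, add compound, incubate 24 h at 37 C, add CellTiter-Glo, wait 30 min at RT, read luminescence. Concentration-response data fitted to Hill equation for AC50.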
A short description of experiment [7]: Cell Viability - LYMP2-015 (AID 971). Note: nearly all actives have a fitted effect of over 55% in size. Note: potency is the fitted concentration of half-maximal effect. The gist of the method: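 Luminescent ATP read-out (CellTiter-Glo) served as the viability measure after lymphoblastoid cells were exposed to compounds for 24 hours at 37 C. Concentration-response data were fitted with the Hill equation to give AC50.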
A short description of experiment [8]: Cell Viability - LYMP2-019 (AID 973).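 For activity change, negative = cytotoxicity: 0% = DMSO alone and full effect = 92 µM tetraoctylammonium bromide.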 Note: nearly all actives have a fitted effect of over 55% in size. Note: potency is the fitted concentration of half-maximal effect. The gist of the method: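 Luminescent ATP read-out (CellTiter-Glo, 30 min room temperature) served as the viability measure after 24 hr treatment of lymphoblastoid cells at 37 C. Concentration-response data were fitted to the Hill equation for AC50.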
A short description of experiment [9]: Cell Viability - LYMP2-021 (AID 974). For activity change, negative = cytotoxicity: % is set by controls: 0 for no effect and ±100 for the full control effect.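 Note: compound exposure lasts 24 hours at 37 °C; nearly all actives have a fitted effect of over 55% in size.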 Note: potency is the fitted concentration of half-maximal effect. An outline of the steps:
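Plate 2500 lymphoblastoid cells per well and incubate 5 hr at 37 C. Add compounds over a concentration range and incubate 24 hr at 37 C. Add CellTiter-Glo, wait 30 min at room temperature, read luminescence.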

A short description of experiment [10]: Cell Viability - LYMP2-023 (AID 975).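 For activity change, negative = cytotoxicity: cellular ATP measured by luciferase luminescence as viability proxy; plate controls were DMSO only for no effect and 92 µM tetraoctylammonium bromide control for full effect.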 Note: nearly all actives have a fitted effect of over 55% in size. Note: potency is the fitted concentration of half-maximal effect. The gist of the method:
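2500 cells/well, 5 hr 37 C; cpd 24 hr 37 C; CellTiter-Glo, 30 min RT; luminescence. qHTS conc-response, Hill fit -> AC50. Pos ctrl tetraoctylammonium bromide.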

Experiment [11] can be described thus: Cell Viability - LYMP2-025 (AID 976).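 For activity change, negative = cytotoxicity: plate controls were DMSO only for no effect and tetraoctylammonium bromide control for full effect.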 Note: potency is the fitted concentration of half-maximal effect. An outline of the steps:
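Seed 2500 LYMP2-025 cells/well; 5 hr at 37 C; add compound; 24 hr at 37 C; add CellTiter-Glo; 30 min RT; read luminescence. AC50 from Hill-modelled concentration-response.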

Experiment [12] is described as follows: Cell Viability - LYMP2-002 (AID 977).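 Note: compound exposure lasted 24 h at 37 °C.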 Note: potency is the fitted concentration of half-maximal effect. The gist of the method: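 Human lymphoblastoid LYMP2-002 cells, 2500 per well, exposed to compounds for 24 h at 37 C in complete medium; viability read as intracellular ATP by CellTiter-Glo luminescence, AC50 from Hill fits.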
Experiment [13] is described as follows: Cell Viability - LYMP2-006 (AID 978). For activity change, negative = cytotoxicity: % is set by controls: 0 for no effect and ±100 for the full control effect. Note: nearly all actives have a fitted effect of over 60% in size. Note: potency is the fitted concentration of half-maximal effect. An outline of the steps: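 qHTS, 1536-well; 2500 cells/well, 5 hr 37 C; cpd 24 hr 37 C; CellTiter-Glo 30 min RT; luminescence. Tetraoctylammonium bromide pos. ctrl. AC50 via Hill eqn.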
Experiment [14] can be described thus: Cell Viability - LYMP2-008 (AID 980). Note: nearly all actives have a fitted effect of over 60% in size. Note: potency is the fitted concentration of half-maximal effect. The gist of the method: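 qHTS, human lymphoblastoid line, 2500 cells/well; 5 hr preincubation, 24 hr compound, 37 C. CellTiter-Glo ATP luminescence. AC50 via Hill equation. Tetraoctylammonium bromide positive control.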
The nature of experiment [15]: Cell Viability - LYMP2-026 (AID 989). Note: nearly all actives have a fitted effect of over 50% in size. Note: potency is the fitted concentration of half-maximal effect. An outline of the steps:
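Luminescent ATP signal (CellTiter-Glo, 30 min room temperature) measures viable lymphoblastoid cells after 24 hr compound treatment at 37 C. Decreased ATP reflects acute toxicity; AC50 values come from Hill-equation modeling.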

Experiment [16] can be described thus: Cell Viability - LYMP1-002 - Assay at 24 hr (AID 993). Note: potency is the fitted concentration of half-maximal effect. The gist of the method:
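Cells plated 2500/well, 5 hr 37 C; compounds added, 24 hr 37 C; CellTiter-Glo added, 30 min RT; luminescence read. Tetraoctylammonium bromide positive control. Hill-equation AC50.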

A short description of experiment [17]: Cell Viability - LYMP1-002 - Assay at 40 hr (AID 994). Note: nearly all actives have a fitted effect of over 60% in size. Note: potency is the fitted concentration of half-maximal effect. The gist of the method:
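Luminescent ATP signal served as the viability readout, with decreases taken as toxicity. Cells were treated with compounds across a concentration range for 40 hours at 37 C, and AC50 values came from standard Hill modeling.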

Experiment [18] deals with Retinoic acid receptor RXR-alpha (Homo sapiens) (UniProt P19793). Kind of experiment: qHTS assay for small molecule antagonists of retinoid X receptor alpha signaling (AID 588546; active = well fitted inhibition curve with a large enough effect in the signal ratio, with a control signal flat, not every such curve was filed as active; the % refers to the signal ratio; note: % is set by controls: 0 for no effect and ±100 for the full control effect). The conditions noted are these: HEK293T RXRa-UAS-bla, beta-lactamase ratio, antagonist mode. An outline of the steps: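 Beta-lactamase reporter inhibition, read as CCF4 fluorescence ratio (ex 405, em 460/530 nm) after 2 h at RT. HEK293T UAS-bla cells, 2500/well, were stimulated with 9-cis-RA at 500 or 100 nM final alongside test compound for 18 h at 37 C.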
Retinoic acid receptor RXR-alpha (Homo sapiens), sequence (P19793 whole entry, looked up): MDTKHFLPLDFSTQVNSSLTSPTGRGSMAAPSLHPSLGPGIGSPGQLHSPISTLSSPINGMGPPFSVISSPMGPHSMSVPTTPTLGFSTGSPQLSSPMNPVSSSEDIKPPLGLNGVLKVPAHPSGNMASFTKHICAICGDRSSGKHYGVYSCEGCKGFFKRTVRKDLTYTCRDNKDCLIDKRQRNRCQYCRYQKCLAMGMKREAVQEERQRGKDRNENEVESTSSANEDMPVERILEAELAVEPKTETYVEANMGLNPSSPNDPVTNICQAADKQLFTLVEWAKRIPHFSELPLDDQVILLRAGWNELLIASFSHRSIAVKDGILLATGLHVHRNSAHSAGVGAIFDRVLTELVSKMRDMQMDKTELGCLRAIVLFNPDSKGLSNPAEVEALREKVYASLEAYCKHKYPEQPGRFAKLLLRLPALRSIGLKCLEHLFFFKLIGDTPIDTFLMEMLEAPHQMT
In general terms: Quantitative high-throughput screening tests each substance at several concentrations.

Experiment [19] can be described thus: qHTS assay for small molecule agonists of the antioxidant response element (ARE) signaling pathway measured by Nrf2-dependant transcriptional activity - cell viability counter screen (AID 720653; active = well fitted curve in the direction sought with a large enough effect in the repeat runs; an effect the other way counts as inactive or inconclusive; note: % is set by controls: 0 for no effect and ±100 for the full control effect). To be noted: ARE-bla HepG2 viability, CellTiter-Glo ATP luminescence, 16 h; max response: active compounds read low. The gist of the method: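 ARE-bla HepG2 cells treated with compounds for 16 h at 37C; this counter screen measures viability as intracellular ATP by CellTiter-Glo luminescence after 30 min at room temperature.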

Experiment [20] can be described thus: qHTS assay for cell viability of the p53RE-bla HCT-116 cell line (AID 743292). The gist of the method:
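Viability of compound-treated p53RE-bla HCT-116 cells is taken from ATP-dependent luciferase luminescence. Treatment lasts 16 h at 37 C after a 5 h settling period; detection follows 30 min at room temperature.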

The structures appear in SMILES notation. Values joined by “and” are separate entries in the source; they are usually repeats but may differ in a detail not shown here. Equal entries are not always repeated. Values without a mark were called inactive. Results filed as inconclusive are left out. Active and inactive are the calls of the source. Unless noted, calls come from the whole dose curve; as a rule, active = well fitted curve in the direction sought with a large enough effect; inconclusive = small, poorly fitted or top-dose-only effect, or another doubt; inactive = no such curve, though single readings can be large; an effect the other way counts as inactive or inconclusive.

For `C=CCOC(=O)c1ccccc1C(=O)OCC=C`, the activity change, negative = cytotoxicity in [1] is -8.09%; in experiment [2], -7.06%. Besides, the caspase-3 activation in experiment [3] is -1.58%. Besides, the Potency entry in [4], in experiment [5], in experiment [6], in [7], in experiment [8] and in [9] was “inactive” in each case. In addition, the Potency entry in experiment [10], in [11], in [12], in experiment [13], in experiment [14] and in experiment [15] was “inactive” each time. For the same molecule, the Potency result in [16], in [17] and in [20] was “inactive” throughout. The max response in experiment [18] was -2.1% and -17.2%; in [19] it was -21% and -8.82%.

With `C=CC(=O)OCCOCCOCCOCCOC(=O)C=C`, the activity change, negative = cytotoxicity in experiment [1] was -110% (active) and -111% (active); in experiment [2], -95.5% (active) and -108% (active). Moreover, the Potency in experiment [4] was 31.6 µM (active) and 39.8 µM (active); in experiment [5] it was 7.94 µM (active) and 12.6 µM (active); in experiment [6] it was 10 µM (active) and 15.8 µM (active); in [7], 25.1 µM (active) and 20 µM (active); in experiment [8], 25.1 µM (active) and 31.6 µM (active); in experiment [9], 15.8 µM (active). Besides, the Potency in [10] is 25.1 µM (active) and 31.6 µM (active); in experiment [11] it was 25.1 µM (active); in experiment [12] it was 15.8 µM (active) and 25.1 µM (active); in [13], 25.1 µM (active); in experiment [14], 25.1 µM (active); in experiment [15], 15.8 µM (active) and 20 µM (active). Also, the Potency in [16] is 25.1 µM (active); in [17], 20 µM (active) and 25.1 µM (active). In addition, the max response in experiment [19] is -13%. In addition, in experiment [20], the Potency entry was “inactive”.

For the molecule `C/C=C\c1ccc(OC)cc1`, the activity change, negative = cytotoxicity was -0.381% in experiment [1] and -7.43% in [2]. Also, in experiment [3], the caspase-3 activation is -0.717%. Moreover, the Potency result in experiment [4], in [5], in experiment [6], in [7], in experiment [8] and in experiment [9] was “inactive” in each case. Also, the Potency entry in [10], in experiment [11], in experiment [12], in [13], in experiment [14] and in experiment [15] was “inactive” throughout. In addition, the Potency entry in [16], in experiment [17] and in experiment [20] was “inactive” in each case. The max response in experiment [18] is 3.92%; in experiment [19], -0.534%.

Turning to `CCCCCCCCCCCCCCC1CO1` (stereo not drawn), the activity change, negative = cytotoxicity was 8.54% in [1] and -7.28% in experiment [2]. The caspase-3 activation in [3] was 0.846%. In addition, the Potency entry in experiment [4], in experiment [5], in [6], in experiment [7], in [8] and in experiment [9] was “inactive” throughout. In addition, the Potency result in experiment [10], in experiment [11], in [12], in [13], in experiment [14] and in experiment [15] was “inactive” throughout. For the same molecule, the Potency result in experiment [16], in [17] and in experiment [20] was “inactive” in each case. In addition, the max response is 5.21% and -18.5% in experiment [18]; -2.08% and 0.668% in experiment [19].

Consider `Cc1ccc(N)c([N+](=O)[O-])c1`, for which the activity change, negative = cytotoxicity is 2.46% in [1] and 4.17% in experiment [2]. Further, in experiment [3], the caspase-3 activation was -0.471%. For the same molecule, the Potency entry in [4], in experiment [5], in [6], in experiment [7], in experiment [8] and in [9] was “inactive” in each case. The Potency entry in [10], in [11], in experiment [12], in [13], in experiment [14] and in experiment [15] was “inactive” each time. In addition, the Potency result in [16], in [17] and in experiment [20] was “inactive” throughout. Moreover, the max response in experiment [18] was -0.0872% and -10.2%; in experiment [19], -14.8% and -1.11%.
